Reference: the supplement of paper PMC7156485
± gives the standard deviation of the averaged measurements.

Key:
Settings in all cases: concentration: 10 µM; 24 h
[1] = tested on: HCC1569; experiment: cell number relative to DMSO (% of DMSO); higher = more cells (less growth inhibition / toxicity)
In short: (§1)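 Treatment: HCC1569 and TDF cells, 800 per well in 384-well plates with RPMI and 10% FBS, were given compounds at 10 µM for 24 h at 37 °C, in triplicate. Readout: after 3.7% formaldehyde fixation, cells were stained with a rabbit anti-H1.0 antibody, an AlexaFluor 647 secondary and DAPI. Reported values are H1.0 nuclear intensity or cell number as percent of the plate control, taken as the median of replicates, with positional smoothing for HCC1569.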

[2] = tested on: TDF; experiment: as above
In short: as §1

[3] = tested on: TDF; experiment: H1.0 immunofluorescence intensity relative to DMSO (% of DMSO); higher = stronger H1.0 induction, active = 120 or more
In short: as §1

[4] = tested on: HCC1569; experiment: H1.0 immunofluorescence intensity relative to DMSO (% of DMSO); higher = stronger H1.0 induction, active = 140 or more
In short: as §1
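Wherever H1.0 immunofluorescence intensity relative to DMSO is given: TDF is a line of transformed human dermal fibroblasts of mesenchymal origin.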
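Wherever cell number relative to DMSO is given: TDF denotes transformed human dermal fibroblasts of mesenchymal origin.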

Structure (SMILES) | cell number [1] | cell number [2] | H1.0 immunofluorescence intensity [3] | H1.0 immunofluorescence intensity [4]
CCOc1nc2cccc(C(=O)O)c2n1Cc1ccc(-c2ccccc2-c2nc(=O)o[nH]2)cc1 | 79.7 | 101 | 103 (inactive) | 137 (inactive)
CC(=O)NC(CS)C(=O)O (stereo not drawn) [N-Acetyl-Cysteine] | 102 | 95.1 | 96.3 (inactive) | 90.6 (inactive)
Nc1ncnc2c1C(=O)N(c1ccc(C3CCC(CC(=O)O)CC3)cc1)CCO2 (stereo not drawn) | 103 | 95.7 | 99.8 (inactive) | 98.5 (inactive)
CCCCCC=CCC=CCC=CCCCCCCC(=O)O [Dihomo-γ-linolenic acid] | 99.6 | 98.6 | 96.3 (inactive) | 97.7 (inactive)
Cl.Cl.Fc1ccc(C(c2ccc(F)cc2)N2CCN(CC=Cc3ccccc3)CC2)cc1 [Flunarizine.2HCl] | 97.6 | 105 | 92.2 (inactive) | 112 (inactive)
CCn1cc(C(=O)O)c(=O)c2cc(F)c(N3CCNC(C)C3)c(F)c21 (stereo not drawn) [Lomefloxacin] | 101 | 90.9 | 95.3 (inactive) | 100 (inactive)
O=C(O)CCCC=CCC1C(O)CC(O)C1C=CC(O)COc1cccc(C(F)(F)F)c1 (stereo not drawn) [Fluprostenol] | 100 | 96 | 92.2 (inactive) | 97.4 (inactive)
Nc1ccc2ncnc(NCCc3ccc(Oc4ccccc4)cc3)c2c1 [NF-kB Activation Inhibitor] | 66.3 | 70.7 | 106 (inactive) | 164 (active)
COc1ccc(S(=O)(=O)N(CCO)c2ccccc2CN(C)CC=Cc2ccc(Cl)cc2)cc1 | 74.4 | 86.7 | 103 (inactive) | 183 (active)
CCOC(=O)CN1C(=O)c2ccc3c4c(ccc(c24)C1=O)C(=O)N(CC(=O)OCC)C3=O | 104 | 105 | 89.7 (inactive) | 100 (inactive)
COC(=O)CNC(=O)C(=O)OC [methyl 2-(2-methoxy-2-oxoethylamino)-2-oxoacetate] | 96.5 | 109 | 99.2 (inactive) | 101 (inactive)
COc1cc2ncnc(Nc3ccc(O)cc3)c2cc1OC | 100 | 115 | 89 (inactive) | 96.6 (inactive)
O.O=c1c(O)c(-c2ccc(O)cc2O)oc2cc(O)cc(O)c12 | 104 | 94.5 | 100 (inactive) | 98.8 (inactive)
Nc1nc(=O)c2ncn(COCCO)c2[nH]1 [Acyclovir] | 98.8 | 104 | 90.2 (inactive) | 85.5 (inactive)
CC12CCC(=O)C=C1CCC1C2C(O)CC2(C)C(C(=O)CO)CCC12 (stereo not drawn) [Corticosterone] | 101 ± 2.6 | 103.3 ± 0.6 | 92.8 (inactive) | 100 (inactive)
CC(COc1ccccc1)N(CCCl)Cc1ccccc1.Cl (stereo not drawn) [Phenoxybenzamine hydrochloride] | 71.6 | 69.5 | 105 (inactive) | 107 (inactive)
O=C1OC(=O)C2C3CCC(O3)C12 (stereo not drawn) [Norcantharidin] | 96 | 92.3 | 105 (inactive) | 103 (inactive)
O=C(NOCC(O)CO)c1ccc(F)c(F)c1Nc1ccc(I)cc1F (stereo not drawn) | 105 | 104 | 87.3 (inactive) | 94.6 (inactive)
Cc1cccc(-c2[nH]ncc2-c2ccc3ncccc3n2)n1 | 96.6 | 95.3 | 94.9 (inactive) | 92.8 (inactive)
CC1=C(CC(=O)O)c2cc(F)ccc2C1=Cc1ccc(S(C)(=O)=O)cc1 [Sulindac sulfone] | 104 | 117 | 100 (inactive) | 103 (inactive)
Cc1cc(C)c(S(=O)(=O)Nc2cccc(C(F)(F)F)c2)c(C)c1 | 99.3 | 90 | 105 (inactive) | 104 (inactive)
O=C(O)c1ccccc1Nc1cccc(C(F)(F)F)c1 [Flufenamic acid] | 103 | 105 | 91.9 (inactive) | 106 (inactive)
O=c1cc(-c2ccccc2)oc2cc(O)cc(O)c12 [Chrysine] | 101 | 99.8 | 93.8 (inactive) | 92.7 (inactive)
CCOC(=O)[C@H](CCc1ccccc1)N[C@@H](C)C(=O)N1CCC[C@H]1C(=O)O.O=C(O)C=CC(=O)O | 102 | 99.6 | 91 (inactive) | 100 (inactive)
COc1ccc(N2C(=O)CSC2c2cccc(Br)c2)c(OC)c1 (stereo not drawn) | 59.5 | 10.8 | 156 (active) | 146 (active)
Cc1cc(F)c(Nc2ncnc3cc(OCc4ccccc4)ccc23)cc1O.Cl | 91.6 | 105 | 94.5 (inactive) | 138 (inactive)

Structure (SMILES) | cell number [1] | cell number [2] | H1.0 immunofluorescence intensity [3] | H1.0 immunofluorescence intensity [4]
Cc1cccc2c3c(ccc12)C1=C(C(=O)C3=O)C(C)CO1 (stereo not drawn) [Dihydrotanshinone] | 53.6 | 33.6 | 111 (inactive) | 106 (inactive)
CN1C2CCCC1CC(NC(=O)c1nn(C)c3ccccc13)C2 (stereo not drawn) [Granisetron] | 93.7 | 93.9 | 104 (inactive) | 102 (inactive)
CCC(=O)c1ccc2c(c1)N(CCCN(C)C)c1ccccc1S2.Cl [Propionylpromazine hydrochloride] | 97.4 | 97.1 | 104 (inactive) | 117 (inactive)
COc1cc2c3cc1Oc1cc(ccc1O)CC1c4c(cc(OC)c(O)c4Oc4ccc(cc4)CC3N(C)CC2)CC[N+]1(C)C (single isomer, unassigned; (+)) [(+)-Tubocurarine chloride] | 103 | 92.5 | 104 (inactive) | 89.2 (inactive)
NC(N)=NCCCCN=C(N)N.O=S(=O)(O)O [Arcaine sulfate] | 104 | 107 | 89 (inactive) | 92.3 (inactive)
O=[N+]([O-])c1ccc(CSc2ncnc3c2ncn3C2OC(CO)C(O)C2O)cc1 (stereo not drawn) [S-(4-Nitrobenzyl)-6-thioinosine] | 99 | 111 | 92.2 (inactive) | 80.6 (inactive)
O=C(ON1C(=O)CCC1=O)N1CCN(C(c2ccc(Cl)cc2)c2ccc(Cl)cc2)CC1 | 77.8 | 82.1 | 112 (inactive) | 126 (inactive)
OCC1=CC(O)C2C=COC(OC3OC(CO)C(O)C(O)C3O)C12 (stereo not drawn) [Aucubin] | 99.6 | 107 | 99.8 (inactive) | 85 (inactive)
Cl.Cl.N=C(N)c1ccc(N)cc1 [4-Aminobenzamidine dihydrochloride] | 99.9 | 102 | 92.2 (inactive) | 94.1 (inactive)
CCCCCCCCCCCCCCC[C@@H](O)[C@@H](N)CO [(2S,3R)-2-amino-1,3-octadecanediol] | 97.2 | 39.4 | 120 (active) | 96.2 (inactive)
Cn1ccc(NC(=O)c2cc(Oc3ccc(C(=O)N4CCC4)c(F)c3)c3c(c2)OC(C)(C)C3)n1 | 103 | 94.2 | 102 (inactive) | 105 (inactive)
Cl.Fc1ccc(C(OCCCc2cnc[nH]2)c2ccc(F)cc2)cc1 | 99.8 | 108 | 88.3 (inactive) | 99.8 (inactive)
NC1CCCCC1N.O=C([O-])C(=O)[O-].[Pt+2] (stereo not drawn) [Oxaliplatin] | 87.5 ± 5.5 | 87.2 ± 18 | 97.9 (inactive) | 121 (inactive)
COCCCOc1ccnc(CS(=O)c2nc3ccccc3[n-]2)c1C.[Na+] (stereo not drawn) | 101 | 90.9 | 103 (inactive) | 106 (inactive)
NC(N)=NN=Cc1c(Cl)cccc1Cl [Guanabenz] | 98.5 | 91.9 | 98.2 (inactive) | 118 (inactive)
CC(C)C(CO)Nc1nc(Nc2ccc(C(=O)O)c(Cl)c2)c2ncn(C(C)C)c2n1 (stereo not drawn) [Purvalanol B] | 101 | 110 | 93.1 (inactive) | 98.7 (inactive)
O=c1cc(-c2ccccc2)oc2cc(O)ccc12 [7-Hydroxyflavone] | 103 | 104 | 96.8 (inactive) | 88.8 (inactive)
Cc1c[nH]c(C=C2C(=O)Nc3ccccc32)c1CCC(=O)O | 101 | 102 | 95.4 (inactive) | 103 (inactive)
O=c1cc(-c2ccc(O)cc2)oc2c(C3OC(CO)C(O)C(O)C3O)c(O)cc(O)c12 (stereo not drawn) [Vitexin] | 101 | 100 | 99.5 (inactive) | 85.1 (inactive)
COc1cc2c(Nc3ccc(NC(=O)c4ccccc4)cc3)ncnc2cc1OCCCN1CCOCC1 | 49.8 | 44 | 126 (active) | 151 (active)
Cc1[nH]ccc2c1[nH]c1cc(=O)ccc12.Cl.O.O | 94 | 94.7 | 97.1 (inactive) | 94.2 (inactive)
C[C@@H](O)[C@H]1C(=O)N2C(C(=O)O)=C(SCCN=CN)C[C@H]12.O | 101 | 104 | 99.9 (inactive) | 93.3 (inactive)
Nc1ccc2c3c(cccc13)C(=O)NC2=O [4-Amino-1,8-naphthalimide] | 94.1 | 77.8 | 104 (inactive) | 150 (active)
O=C1CCc2cc(OCCCCc3nnnn3C3CCCCC3)ccc2N1 [Cilostazol] | 101 | 109 | 90.2 (inactive) | 97 (inactive)
COc1ccc(C2(C#N)CCC(C(=O)O)CC2)cc1OC1CCCC1 (stereo not drawn) | 105 | 99.6 | 98.8 (inactive) | 90.2 (inactive)
Cc1ccc(-c2c(-c3nn(C)c4ncnc(N5CC[C@H](N6CCCCC6)C5)c34)cnn2C)cc1 | 99.6 | 96.4 | 103 (inactive) | 99.2 (inactive)
